Data on 17 compounds can be found in PubChem BioAssay (Tox21).

Several values for one entry are separate records, joined by “and”; a condition that tells them apart may be missing. Identical values can stand only once. Activity calls are given as the source filed them. Unless noted, calls come from the whole dose curve; as a rule, active = well fitted curve in the direction sought with a large enough effect in the repeat runs; inconclusive = weak or mixed curves; inactive = no such curve, though single readings can be large; an effect the other way counts as inactive or inconclusive.

The nature of test [1]: qHTS assay to identify small molecule antagonists of the thyroid receptor (TR) signaling pathway - cell viability counter screen (AID 743064). Note: nearly all actives have a fitted effect of over 50% in size. Note: potency is the fitted concentration of half-maximal effect. The method, boiled down: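 GH3.TRE-Luc rat pituitary cells dosed after 4 hr plating, co-stimulated with T3 at 1 nM final, incubated 23.5 h at 37 C. Viability measured in the same wells by CellTiter-Fluor fluorescence after 30 min further at 37 C.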
(In general: Quantitative high-throughput screening tests each substance at several concentrations.)

Test [2] is described as follows: qHTS assay to identify small molecule antagonists of the thyroid receptor (TR) signaling pathway (AID 743065). Note: nearly all actives have a fitted effect of over 55% in size. Note: potency is the fitted concentration of half-maximal effect. The method, boiled down:
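GH3.TRE-Luc rat pituitary cells (two TREs driving luciferase) were dosed with compound, then stimulated with 1 nM T3 (final) for 23.5 h at 37 C. ONE-Glo luminescence was the read-out, with CellTiter-Fluor fluorescence as the cytotoxicity counter-screen.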

The target of test [3] is Estrogen receptor (Homo sapiens) (UniProt P03372). Kind of test: qHTS assay to identify small molecule antagonists of the estrogen receptor alpha (ER-alpha) signaling pathway (AID 743069; active = well fitted curve in the direction sought with a large enough effect in the signal ratio in the repeat runs, not every such curve was filed as active; inconclusive = weak or mixed curves, or effect the other way; inactive = no such curve, though single readings can be large or run the other way; the % refers to the signal ratio; note: potency is the fitted concentration of half-maximal effect). The method, boiled down: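 In this cell-based reporter format, GripTite HEK293 cells harbouring ER-alpha-UAS-bla were grown overnight with 2% charcoal-stripped FBS, dosed with DMSO-dissolved compounds, then challenged with 17beta-estradiol. After 18 hr at 37C, beta-lactamase activity was detected by FRET fluorescence.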
Estrogen receptor (Homo sapiens), sequence (P03372 whole entry, looked up): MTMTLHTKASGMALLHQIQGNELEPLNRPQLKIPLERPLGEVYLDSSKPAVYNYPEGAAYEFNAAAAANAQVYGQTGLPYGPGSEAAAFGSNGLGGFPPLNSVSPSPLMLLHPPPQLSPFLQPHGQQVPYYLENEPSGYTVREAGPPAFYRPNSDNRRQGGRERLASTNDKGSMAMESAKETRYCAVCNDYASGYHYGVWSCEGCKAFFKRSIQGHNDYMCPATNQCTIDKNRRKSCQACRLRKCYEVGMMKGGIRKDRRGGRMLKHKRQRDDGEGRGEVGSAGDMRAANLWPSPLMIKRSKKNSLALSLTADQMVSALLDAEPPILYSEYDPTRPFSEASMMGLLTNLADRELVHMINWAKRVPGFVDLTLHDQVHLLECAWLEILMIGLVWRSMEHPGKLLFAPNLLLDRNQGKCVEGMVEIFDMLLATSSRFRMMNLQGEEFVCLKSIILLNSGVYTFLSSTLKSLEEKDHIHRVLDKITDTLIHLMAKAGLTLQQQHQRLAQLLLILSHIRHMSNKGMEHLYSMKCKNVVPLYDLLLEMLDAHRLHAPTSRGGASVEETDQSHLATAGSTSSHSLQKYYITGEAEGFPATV

Test [4] in a line: qHTS assay to identify small molecule antagonists of the estrogen receptor alpha (ER-alpha) signaling pathway - cell viability counter screen (AID 743074; calls by dose curve; note: nearly all actives have a fitted effect of over 45% in size; note: potency is the fitted concentration of half-maximal effect).
Test [5] has as its target Estrogen receptor (Homo sapiens) (UniProt P03372). Kind of test: qHTS assay to identify small molecule agonists of the estrogen receptor alpha (ER-alpha) signaling pathway (AID 743075; calls by dose curve).
The target is the same in test [6]. In words: qHTS assay to identify small molecule agonists of the estrogen receptor alpha (ER-alpha) signaling pathway using the BG1 cell line (AID 743079). Note: nearly all actives have a fitted effect of over 20% in size. Note: potency is the fitted concentration of half-maximal effect. Conditions: BG1Luc4E2 cells, ERE-luciferase agonist, 22 h; activation: at 70.3 µM (top of the series).
Test [7] is described as follows: qHTS assay to identify small molecule antagonists of the estrogen receptor alpha (ER-alpha) signaling pathway using the BG1 cell line (AID 743080; calls by dose curve;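 note: BG1 cells stimulated with 17beta-estradiol alongside compound; nearly all actives have a fitted effect of over 25% in size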; note: potency is the fitted concentration of half-maximal effect). The method, boiled down:
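Luciferase inhibition measured with ONE-Glo after 30 min at RT in BG1Luc4E2 cells given test compounds and 17beta-estradiol for 21.5 h at 37 C; CellTiter-Fluor viability read in the same wells beforehand.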

Test [8] is described as follows: qHTS assay to identify small molecule antagonists of the estrogen receptor alpha (ER-alpha) signaling pathway using the BG1 cell line - cell viability counter screen (AID 743081).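 Note: compound given together with 17beta-estradiol as the ER stimulus; nearly all actives have a fitted effect of over 45% in size.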 Note: potency is the fitted concentration of half-maximal effect.
The target of test [9] is Aromatase (Homo sapiens) (UniProt P11511). Kind of test: qHTS assay to identify aromatase inhibitors (AID 743083). Note: nearly all actives have a fitted effect of over 55% in size. Note: potency is the fitted concentration of half-maximal effect.
Aromatase (Homo sapiens), sequence (P11511 whole entry, looked up): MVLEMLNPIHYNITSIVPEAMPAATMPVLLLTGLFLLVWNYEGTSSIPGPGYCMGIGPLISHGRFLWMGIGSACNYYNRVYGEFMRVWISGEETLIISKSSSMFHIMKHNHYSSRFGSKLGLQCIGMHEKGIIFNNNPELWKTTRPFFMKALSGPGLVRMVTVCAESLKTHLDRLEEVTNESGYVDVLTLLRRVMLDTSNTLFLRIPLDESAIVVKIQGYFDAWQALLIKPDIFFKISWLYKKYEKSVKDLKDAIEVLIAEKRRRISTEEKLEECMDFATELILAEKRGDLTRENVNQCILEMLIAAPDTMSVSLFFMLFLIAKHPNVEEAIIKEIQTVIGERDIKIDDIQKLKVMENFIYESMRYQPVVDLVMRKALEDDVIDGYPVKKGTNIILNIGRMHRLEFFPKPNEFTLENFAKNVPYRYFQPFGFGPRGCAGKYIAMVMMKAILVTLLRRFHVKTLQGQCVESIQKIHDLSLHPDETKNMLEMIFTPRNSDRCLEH
Test [10] deals with thyroid hormone receptor (rat, GH3 cells). In words: qHTS assay to identify small molecule agonists of the thyroid receptor (TR) signaling pathway (AID 743066; calls by dose curve).

Consider `C[C@H]1[C@@H](OC(=O)CCC(=O)O)O[C@@H]2OC3(C)CC[C@H]4[C@H](C)CC[C@@H]1[C@@]24OO3`, for which the results for the Potency in test [1], in test [2] and in [3] were 2.98 µM (active), 1.06 µM (active) and 7.56 µM [inconclusive] (active), respectively. The Potency result in test [4], in [5], in test [6] and in [7] was “inactive” in each case.
As for `CN(C)C(=O)CCSC(SCCC(=O)O)c1cccc(/C=C/c2ccc3ccc(Cl)cc3n2)c1` (configuration not stated), the Potency in [1] was 29.8 µM (active); in [2], 26.6 µM (active); in [3] it was 7.56 µM [inconclusive] (active); in [6], 2.37 µM (active). For the same compound, the Potency result in test [4], in [5], in test [8] and in test [9] was “inactive” throughout.
As for `O=C(O)c1c(Cl)c(Cl)c(Cl)c(Cl)c1-c1c2cc(I)c(=O)c(I)c-2oc2c(I)c(O)c(I)cc12`, the Potency in test [1], in test [2] and in test [8] was 23.7 µM (active) in each case. The Potency result in test [10], in [5], in [7] and in [9] was “inactive” in each case.
Regarding `CC(CN1c2ccccc2Sc2ccc(S(=O)(=O)N(C)C)cc21)N(C)C` (configuration not stated), the Potency in test [1] was 11.9 µM (active); in test [2], 13.3 µM (active). The Potency result in test [3], in test [4], in [5], in test [6], in [7] and in [8] was “inactive” throughout.
With `CCN(CC)CCC(=O)N1c2ccccc2Sc2ccc(C(F)(F)F)cc21`, the Potency is 13.3 µM (active) in test [1] and 26.6 µM (active) in test [2]. For the same compound, the Potency result in [3], in [4], in test [5], in test [7], in [8] and in test [9] was “inactive” throughout.
Take `C#C[C@]1(OC(C)=O)CC[C@H]2[C@@H]3CCC4=CC(=O)CC[C@@H]4[C@H]3CC[C@@]21C`: the Potency entry in [1], in test [10] and in [8] was “inactive” each time. The Potency in [2] is 9.44 µM (active).
For `CC(C)(C)c1ccc(CN2CCN(C(c3ccccc3)c3ccc(Cl)cc3)CC2)cc1` (configuration not stated), the Potency in test [1] was 33.5 µM (active); in [2], 21.1 µM (active). Also, the Potency entry in [10], in [5] and in [8] was “inactive” in each case.
Consider `CC1=C(/C=C/C(C)=C/C=C/C(C)=C/C(=O)Oc2c(C)c(C)c3c(c2C)CC[C@@](C)(CCC[C@H](C)CCC[C@H](C)CCCC(C)C)O3)C(C)(C)CCC1`, for which the Potency entry in test [1], in [2], in [3], in [4], in [5] and in test [6] was “inactive” in each case. In addition, the Potency result in test [8] is “inactive”. In test [7], the Potency is 7.5 µM (active).
In the case of `OC[C@H]1OC([S-])[C@H](O)[C@@H](O)[C@@H]1O.[Au+]` (some centres not stated), the Potency was 10.6 µM (active) in [1] and 7.5 µM (active) in [2]. In addition, the Potency result in [3], in test [4], in test [5], in test [6], in test [7] and in [8] was “inactive” throughout. For the same compound, the Potency entry in test [9] was “inactive”.
As for `COC(=O)[C@H]1[C@H]2C[C@@H]3c4[nH]c5ccccc5c4CCN3C[C@H]2C[C@@H](OC(=O)c2cc(OC)c(OC)c(OC)c2)[C@@H]1OC`, the Potency in [1] is 26.6 µM (active); in [2], 2.11 µM (active) and 21.1 µM (active); in test [3] it was 2.39 µM [inconclusive] (active); in test [7], 6.68 µM (active); in test [9], 5.96 µM (active) and 29.8 µM (active). Also, the Potency result in test [4], in [5], in test [6] and in test [8] was “inactive” each time.
On to `CC(C)N=c1cc2n(-c3ccc(Cl)cc3)c3ccccc3nc-2cc1Nc1ccc(Cl)cc1`, for which the Potency in test [1] is 7.17 µM (active); in [2], 6.39 µM (active); in [8], 11.4 µM (active). Also, the Potency entry in test [3], in test [4], in test [5], in test [6] and in test [9] was “inactive” throughout.
Take `CN(C)CCCN1c2ccccc2C(C)(C)c2ccccc21`: the results for the Potency in [1] and in test [2] were 23.7 µM (active) and 26.6 µM (active), respectively. Besides, the Potency result in test [3], in test [4], in test [5], in test [6], in test [7] and in test [8] was “inactive” in each case. In addition, in [9], the Potency entry is “inactive”.
With `CCC[C@@H]1C[C@@H](C(=O)N[C@@H]([C@H]2O[C@H](SC)[C@H](O)[C@@H](O)[C@H]2O)[C@H](C)Cl)N(C)C1`, the Potency entry in test [1], in test [10], in [3], in test [4], in test [5] and in test [6] was “inactive” throughout. Besides, the Potency entry in test [7], in test [8] and in [9] was “inactive” throughout.
Consider `CCCCCCOc1ccc(C(=N)N(CCCC)CCCC)c2ccccc12`, for which the Potency in test [1] is 5.31 µM (active); in test [2], 5.31 µM (active); in [4] it was 9.52 µM (active); in [8], 33.5 µM (active); in [9], 13.3 µM (active).
In the case of `CC(CN(C)C)CN1c2ccccc2Sc2ccc(C(F)(F)F)cc21` (configuration not stated), the results for the Potency in [1] and in test [2] were 8.41 µM (active) and 13.3 µM (active), respectively. The Potency entry in [4] and in [8] was “inactive” in each case.
As for `CCNC(=O)[C@@H]1CCCN1C(=O)[C@H](CCCN=C(N)N)NC(=O)[C@H](CC(C)C)NC(=O)[C@@H](Cc1c[nH]c2ccccc12)NC(=O)[C@H](Cc1ccc(O)cc1)NC(=O)[C@H](CO)NC(=O)[C@H](Cc1c[nH]c2ccccc12)NC(=O)[C@H](Cc1cnc[nH]1)NC(=O)[C@@H]1CCC(=O)N1`, the Potency in test [1] is 1.5 µM (active); in [2], 1.33 µM (active); in test [4], 10.7 µM (active); in [8], 10.6 µM (active); in test [9], 13.3 µM (active).
Regarding `Cc1cccc(C)c1N(CCCc1cccnc1)C(=O)C(C)N` (configuration not stated), the Potency result in test [1], in test [10], in [3], in [4], in [5] and in test [6] was “inactive” each time. Also, the Potency result in test [7] and in [8] was “inactive” in each case. The Potency in test [9] was 5.96 µM (active).
